Laboratory results reported in the supplement of paper PMC9694430.

Key:
Assay in all cases: thermal shift delta Tm vs DMSO control; higher = stronger stabilization (binding)
Conditions in all cases: 12.5 µM; protein concentration 2 µM
[1] = system: LOC_OS01G01410-cb001
Outline: (§1)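 Compounds dissolved in DMSO were added to purified rice kinase domain constructs, which had been expressed in E. coli, for differential scanning fluorimetry. Each well held 19.5 μl of 2 μM kinase in 100 mM potassium phosphate pH 7.5, 150 mM NaCl, 10% glycerol and 5 × SYPRO Orange. Fluorescence was followed from 25°C to 95°C at a rate of 0.05°C/s. Shifts in Boltzmann-fitted melting temperature are triplicate means relative to DMSO-only protein.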

[2] = system: LOC_OS01G02750-cb003
Outline: as §1

[3] = system: LOC_OS01G10900-cb004
Outline: as §1

[4] = system: LOC_OS01G13800-cb001
Outline: as §1

[5] = system: LOC_OS01G14860-cb001
Outline: as §1

[6] = system: LOC_OS01G21960-cb002
Outline: as §1

[7] = system: LOC_OS01G39600-cb002
Outline: as §1

[8] = system: LOC_OS01G48390-cb002
Outline: as §1

[9] = system: LOC_OS01G51400-cb002
Outline: as §1

[10] = system: T1, LOC_OS01G52050-cb004
T1 sequence (whole entry): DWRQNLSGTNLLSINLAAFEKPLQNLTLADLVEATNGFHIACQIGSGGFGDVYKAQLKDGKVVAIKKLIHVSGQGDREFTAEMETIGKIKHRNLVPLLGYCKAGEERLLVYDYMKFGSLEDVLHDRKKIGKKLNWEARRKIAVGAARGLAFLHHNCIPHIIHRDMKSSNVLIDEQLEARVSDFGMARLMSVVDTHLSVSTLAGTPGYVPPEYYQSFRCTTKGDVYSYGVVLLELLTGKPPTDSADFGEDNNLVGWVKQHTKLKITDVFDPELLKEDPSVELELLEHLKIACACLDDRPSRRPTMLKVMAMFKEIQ
Outline: as §1

Compound | thermal shift delta Tm [1] [°C] | thermal shift delta Tm [2] [°C] | thermal shift delta Tm [3] [°C] | thermal shift delta Tm [4] [°C] | thermal shift delta Tm [5] [°C] | thermal shift delta Tm [6] [°C] | thermal shift delta Tm [7] [°C] | thermal shift delta Tm [8] [°C] | thermal shift delta Tm [9] [°C] | thermal shift delta Tm [10] [°C]
CONC(=O)c1ccccc1Nc1cc(Nc2cc(C)nn2C(C)C)ncc1Cl | 0.19 | 1.48 | 0.57 | -0.17 | 0.66 | 0.75 | 4.21 | 1.49 | 0.4 | 3.96
CCNC(=O)Nc1ccc(-c2nc3c(c(N4CCOC[C@@H]4C)n2)CCN(C2COC2)C3)cc1 | 0.46 | 0.52 | 0.25 | 0.66 | 0.02 | 0.43 | -0.29 | 0.42 | -0.02 | 0.23
Cc1ccc(C(=O)Nc2ccc(Oc3cc4cnn(C)c4cc3-c3cn[nH]c3)c(F)c2)c(=O)n1-c1ccc(F)cc1 | 0.22 | 3.21 | 0.37 | 1.46 | 3.24 | 0.63 | 0.72 | 1.1 | 0.84 | 2.17
CC(C)n1nc(-c2ccc3oc(N)nc3c2)c2c(N)ncnc21 | 0.59 | 1.42 | 0.77 | -0.13 | 0.42 | 0.3 | -0.69 | 1.9 | 0.43 | 0.95
Cn1c(=O)c(F)c(Nc2ccc(I)cc2F)c2c(=O)n(C[C@@H](O)CO)cnc21 | 0.56 | -0.22 | 0.49 | 0.43 | 0.33 | 0.97 | 0.25 | 0.55 | 0.57 | 0.27
COc1cccc(-c2cc(=O)c3ccccc3o2)c1N | 1.2 | 0.8 | -0.05 | 0.1 | 0.1 | -0.03 | 0.91 | -0.01 | 0.02 | 0.01
Cc1cc(Nc2nc(N[C@@H](C)c3ncc(F)cn3)ncc2Cl)[nH]n1 | 4.53 | 2.77 | 0.35 | -0.03 | 2.85 | 2.53 | 4.56 | 6.25 | 0.55 | 0.71
COC(=O)N[C@@H](C)CNc1nccc(-c2cn(C(C)C)nc2-c2cc(Cl)cc(NS(C)(=O)=O)c2F)n1 [Encorafenib (LGX818)] | 0.41 | 0.83 | 0.1 | -0.12 | 5.56 | 0.28 | 0.05 | 0.2 | 0.1 | 0.5
O=c1sn(-c2cccc3ccccc23)c(=O)n1Cc1ccccc1 [Tideglusib] | 0.61 | -1.04 | -0.23 | 0.16 | 0.15 | 0.39 | 1.37 | 0.44 | 0.24 | 0.37
C[C@H](NC(=O)/C(C#N)=C/c1cccc(Br)n1)c1ccccc1 | -1.2 | -2.27 | -0.05 | -0.79 | -1.13 | -0.08 | -1.71 | 0.12 | -1 | -1.36
COc1ccc(-c2cc3c(C)nc(N)nc3n([C@H]3CC[C@H](OCCO)CC3)c2=O)cn1 | 0.74 | 0.7 | 0.3 | 0.31 | 0.17 | 0.57 | 0.34 | 0.57 | 0.45 | 0.16
Cc1ccc(Nc2cc(N[C@@H]3CCCC[C@@H]3N)nnc2C(N)=O)nc1C | 1.14 | 1.56 | 0.34 | 0.15 | 4.3 | 1.71 | 0.06 | 0.5 | 0.36 | 4.19
CC[C@H](CO)Nc1nc(NCc2ccccc2)c2ncn(C(C)C)c2n1 [Roscovitine (Seliciclib,CYC202)] | 1.5 | 0 | 0.05 | 0.22 | 0.12 | 0.12 | 0.5 | 0.22 | 0.03 | 0.24
Nc1nc(N)c(N=O)c(OCC2CCCCC2)n1 | 0.83 | 0.95 | 0.44 | -0.3 | 1.5 | 1.67 | -1.66 | 0.08 | 0.44 | 1.13
CNc1nc(Nc2cnn([C@H]3CCN(C4COC4)C[C@@H]3F)c2Cl)ncc1C(F)(F)F | 0.23 | 0.99 | 0.28 | 0.15 | 0.15 | 1.33 | 0.09 | 1.82 | 0.18 | 1.16
CS(=O)(=O)N1CCc2c(-c3cnc(N)nc3)nc(N3CCOCC3)nc21 | 0.53 | 3.27 | -0.12 | 0.32 | 0.7 | 0.72 | -0.17 | 0.96 | 0.18 | 0.32
C=CC(=O)N1CCC(Oc2cc3c(Nc4ccc(Cl)c(Cl)c4F)ncnc3cc2OC)CC1 [Poziotinib (HM781-36B)] | 0.75 | 0.07 | 0.6 | -0.34 | 0.65 | 0.36 | 1.56 | 0.49 | -0.16 | 1.24
CC(=O)c1c(C)c2cnc(Nc3ccc(N4CCNCC4)cn3)nc2n(C2CCCC2)c1=O | 0.65 | 0.74 | 0.47 | -0.38 | 2.26 | 0.28 | 0.65 | 0.1 | 0 | 0.98
Cc1cc(Nc2ncc(Cl)c(Nc3ccccc3S(=O)(=O)C(C)C)n2)c(OC(C)C)cc1C1CCNCC1 [Ceritinib (LDK378)] | 0.47 | 1.1 | 0.21 | -0.57 | 0.83 | 0.34 | 2.1 | 0.85 | 0.35 | 0.22
OC1CCC(Nc2ncc3nc(Nc4c(F)cc(F)cc4F)n([C@H]4CCOC4)c3n2)CC1 (stereo not given in full) [Tanzisertib(CC-930)] | 0.32 | 0.43 | 0.32 | 0.7 | 0.73 | 0.08 | 0.06 | 0.2 | 0.08 | 2.88
